From PubChem BioAssay (NCATS)
Records with an inconclusive call do not appear. Unmarked numbers belong to inactive results. The source made the active and inactive calls. Calls follow the shape of the full dose curve.

Molecular target: Nucleoprotein (Lymphocytic choriomeningitis virus (strain Armstrong)) (UniProt P09992)
Assay: qHTS for Inhibitors of the Functional Ribonucleoprotein Complex (vRNP) of Lymphocytic Choriomeningitis Arenaviruses (LCMV): LCMV Primary Screen - GLuc reporter signal (AID 1347086); also: nearly all actives have a fitted effect of over 70% in size
Details: LCMV minigenome vRNP cell assay, Gaussia luciferase reporter; series mostly up to 57.5 µM; activity change, negative = inhibition: at the top concentration
% is scaled to controls: 0 for no effect and ±100 for the full control effect; potency is read from the fitted curve at half-maximal effect.

Sequence of Nucleoprotein (Lymphocytic choriomeningitis virus (strain Armstrong)) (P09992 whole entry, looked up): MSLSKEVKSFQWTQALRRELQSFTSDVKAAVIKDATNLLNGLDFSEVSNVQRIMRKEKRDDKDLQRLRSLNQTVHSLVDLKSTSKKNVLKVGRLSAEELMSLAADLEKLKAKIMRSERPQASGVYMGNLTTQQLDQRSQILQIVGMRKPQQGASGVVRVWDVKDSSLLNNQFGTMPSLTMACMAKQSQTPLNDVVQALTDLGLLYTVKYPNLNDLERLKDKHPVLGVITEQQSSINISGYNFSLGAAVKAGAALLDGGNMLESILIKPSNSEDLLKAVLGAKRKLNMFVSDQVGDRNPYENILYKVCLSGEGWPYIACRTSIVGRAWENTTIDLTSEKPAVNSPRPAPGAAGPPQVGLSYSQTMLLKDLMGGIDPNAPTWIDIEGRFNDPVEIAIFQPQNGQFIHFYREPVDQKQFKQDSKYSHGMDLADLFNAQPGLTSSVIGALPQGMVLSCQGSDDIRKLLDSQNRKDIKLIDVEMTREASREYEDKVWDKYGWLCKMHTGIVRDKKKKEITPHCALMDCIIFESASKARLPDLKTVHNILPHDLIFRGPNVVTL

| Structure (SMILES) | activity change, negative = inhibition [%] | Potency |
| --- | --- | --- |
| CC1(C)S[C@@H]2[C@H](NC(=O)[C@H](N)c3ccccc3)C(=O)N2[C@H]1C(=O)O | 4.22 |  |
| O[C@@H](CNC[C@H](O)[C@H]1CCc2cc(F)ccc2O1)[C@@H]1CCc2cc(F)ccc2O1 |  | inactive |
| CC(C)(C(=O)O)c1ccc(C(O)CCCN2CCC(C(O)(c3ccccc3)c3ccccc3)CC2)cc1 (stereo unspecified) |  | inactive |
| Cc1nccn1CC1CCc2c(c3ccccc3n2C)C1=O (stereo unspecified) |  | inactive |
| Cc1[nH]cnc1CN1CCc2c(c3ccccc3n2C)C1=O | -3.61 |  |
| OCCN1CCN(CCCN2c3ccccc3Sc3ccc(C(F)(F)F)cc32)CC1 |  | inactive |
| O[C@@H]1CO[C@H]2[C@@H]1OC[C@@H]2O | 0.603 |  |
| CN(C/C=C/C#CC(C)(C)C)Cc1cccc2ccccc12 | 13.1 |  |
| CC(C)(C#N)c1cc(Cn2cncn2)cc(C(C)(C)C#N)c1 |  | inactive |
| Cc1cccc(Nc2ccccc2C(=O)O)c1C | 11.8 |  |
| C[C@]12CC[C@@H]3c4ccc(O)cc4C[C@@H](CCCCCCCCCS(=O)CCCC(F)(F)C(F)(F)F)[C@H]3[C@@H]1CC[C@@H]2O (stereo partly specified) | 6.26 |  |
| Nc1ccc(O)c(C(=O)O)c1 | 14.2 |  |
| CCOC(=O)[C@H](CCc1ccccc1)N[C@@H](C)C(=O)N1Cc2cc(OC)c(OC)cc2C[C@H]1C(=O)O | 12.7 |  |
| Nc1[nH]c(=O)ncc1F | 0.389 |  |
| CC1=C(C(=O)O)N2C(=O)[C@@H](NC(=O)[C@H](N)c3ccccc3)[C@H]2SC1 | 9.77 |  |
| CC/C(=C(\c1ccccc1)c1ccc(OCCN(C)C)cc1)c1ccccc1 | -2.48 |  |
| O=C(CCCCCCC(=O)Nc1ccccc1)NO | -29.1 |  |
| Cc1cn([C@H]2C=C[C@@H](CO)O2)c(=O)[nH]c1=O |  | inactive |
| CC(C)C1CCC(C(=O)N[C@H](Cc2ccccc2)C(=O)O)CC1 (stereo partly specified) |  | inactive |
| CN1CCC[C@@H]1Cc1c[nH]c2ccc(CCS(=O)(=O)c3ccccc3)cc12 | 12 |  |
| CCOC(=O)C1=C(C)NC(C)=C(C(=O)OC)C1c1cccc(Cl)c1Cl (stereo unspecified) | -16.6 |  |
| Cc1cn[nH]c1 |  | inactive |
| Cc1ccc(C(=O)c2cc(O)c(O)c([N+](=O)[O-])c2)cc1 |  | inactive |
| CCN(CC)C(=S)SSC(=S)N(CC)CC |  | 193 nM (active) |
| Cn1c(=O)c2c(ncn2CC(O)CO)n(C)c1=O (stereo unspecified) |  | inactive |
| CCCNC(=O)NS(=O)(=O)c1ccc(Cl)cc1 |  | inactive |
